# The campaign covered roughly 5,500 compounds. About 2,000 (36%) were called active. About 18% were inconclusive and are not listed. The list shows a part of the results. Unmarked numbers belong to inactive results. No stated cut-off is given here; in the data, active means normalized growth mostly below about 0.91 (no sharp cut-off); inconclusive means no clear call, values can overlap the other calls; inactive means mostly above about 0.92.
# Assay: chemical genetic growth profiling, strain panel (AID 1159580);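 further: tested at 20 µM; growth read once vehicle control cultures reached saturation at 30 °C; 1 = growth at the plate median or of vehicle wells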
# Details: growth OD
structure (smiles),measurement,setting,value
CC(=O)O[C@@H]1C=C[C@@]2(C)C(C[C@@H](OC(C)=O)[C@@]3(C)C4=CC(=O)O[C@@H](c5ccoc5)[C@]4(C)CCC23)C1(C)C (some centres not stated),normalized growth,"S. cerevisiae deletion strains, locus YJR066W, strain TOR1, stronger effect = lower value",0.928
same,normalized growth,"S. cerevisiae deletion strains, locus YJR075W, strain HOC1, stronger effect = lower value",1.03
same,normalized growth,"S. cerevisiae deletion strains, locus YKL009W, strain mrt4, stronger effect = lower value",0.364 (active)
same,normalized growth,"S. cerevisiae deletion strains, locus YKL068W, stronger effect = lower value",0.0545 (active)
same,normalized growth,"S. cerevisiae deletion strains, locus YKL085W, strain MDH1 (second series), stronger effect = lower value",0.0525 (active)
same,normalized growth,"S. cerevisiae deletion strains, locus YKL085W, strain MDH1, stronger effect = lower value",0.0525 (active)
same,normalized growth,"S. cerevisiae deletion strains, locus YKL160W, strain elf1, stronger effect = lower value",0.988
same,normalized growth,"S. cerevisiae deletion strains, locus YKL190W, strain CNB1, stronger effect = lower value",1.01
same,normalized growth,"S. cerevisiae deletion strains, locus YKR001C, strain vps1, stronger effect = lower value",0.0622 (active)
same,normalized growth,"S. cerevisiae deletion strains, locus YKR026C, strain gcn3, stronger effect = lower value",1.01
same,normalized growth,"S. cerevisiae deletion strains, locus YKR091W, strain srl3, stronger effect = lower value",0.982
same,normalized growth,"S. cerevisiae deletion strains, locus YLL001W, strain dnm1, stronger effect = lower value",1.02
same,normalized growth,"S. cerevisiae deletion strains, locus YLL026W, stronger effect = lower value",1.01
same,normalized growth,"S. cerevisiae deletion strains, locus YLL041C, strain sdh2, stronger effect = lower value",0.999
same,normalized growth,"S. cerevisiae deletion strains, locus YLR027C, strain aat2, stronger effect = lower value",1
same,normalized growth,"S. cerevisiae deletion strains, locus YLR039C, strain RIC1, stronger effect = lower value",0.982
same,normalized growth,"S. cerevisiae deletion strains, locus YLR058C, strain SHM2, stronger effect = lower value",1.01
same,normalized growth,"S. cerevisiae deletion strains, locus YLR102C, strain apc9, stronger effect = lower value",0.0602 (active)
same,normalized growth,"S. cerevisiae deletion strains, locus YLR113W, strain HOG1, stronger effect = lower value",1.01
same,normalized growth,"S. cerevisiae deletion strains, locus YLR221C, strain rsa3, stronger effect = lower value",1.05
same,normalized growth,"S. cerevisiae deletion strains, locus YLR258W, strain gsy2, stronger effect = lower value",0.999
same,normalized growth,"S. cerevisiae deletion strains, locus YLR262C, strain YPT6 (second series), stronger effect = lower value",0.96
same,normalized growth,"S. cerevisiae deletion strains, locus YLR262C, strain YPT6, stronger effect = lower value",0.986
same,normalized growth,"S. cerevisiae deletion strains, locus YLR268W, strain sec22, stronger effect = lower value",0.0676 (active)
same,normalized growth,"S. cerevisiae deletion strains, locus YLR320W, strain mms22, stronger effect = lower value",1.02
same,normalized growth,"S. cerevisiae deletion strains, locus YLR330W, strain CHS5, stronger effect = lower value",1.01
same,normalized growth,"S. cerevisiae deletion strains, locus YLR342W, strain FKS1 (second series), stronger effect = lower value",1.03
same,normalized growth,"S. cerevisiae deletion strains, locus YLR342W, strain FKS1, stronger effect = lower value",0.994
same,normalized growth,"S. cerevisiae deletion strains, locus YLR357W, strain rsc2, stronger effect = lower value",1.03
same,normalized growth,"S. cerevisiae deletion strains, locus YLR370C, strain arc18, stronger effect = lower value",0.983
same,normalized growth,"S. cerevisiae deletion strains, locus YLR371W, strain rom2, stronger effect = lower value",0.0619 (active)
same,normalized growth,"S. cerevisiae deletion strains, locus YLR384C, strain iki3, stronger effect = lower value",0.983
same,normalized growth,"S. cerevisiae deletion strains, locus YLR418C, strain cdc73, stronger effect = lower value",0.0929 (active)
same,normalized growth,"S. cerevisiae deletion strains, locus YML016C, strain PPZ1, stronger effect = lower value",1.02
same,normalized growth,"S. cerevisiae deletion strains, locus YML032C, strain rad52, stronger effect = lower value",0.15 (active)
same,normalized growth,"S. cerevisiae deletion strains, locus YML120C, strain ndi1, stronger effect = lower value",0.994
same,normalized growth,"S. cerevisiae deletion strains, locus YML124C, strain tub3, stronger effect = lower value",0.0589 (active)
same,normalized growth,"S. cerevisiae deletion strains, locus YMR058W, strain fet3, stronger effect = lower value",0.984
same,normalized growth,"S. cerevisiae deletion strains, locus YMR078C, strain ctf18, stronger effect = lower value",0.072 (active)
same,normalized growth,"S. cerevisiae deletion strains, locus YMR125W, strain sto1, stronger effect = lower value",0.997
same,normalized growth,"S. cerevisiae deletion strains, locus YMR129W, stronger effect = lower value",0.999
same,normalized growth,"S. cerevisiae deletion strains, locus YMR205C, strain PFK2, stronger effect = lower value",1
same,normalized growth,"S. cerevisiae deletion strains, locus YMR223W, strain ubp8, stronger effect = lower value",0.0665 (active)
same,normalized growth,"S. cerevisiae deletion strains, locus YMR231W, strain pep5, stronger effect = lower value",0.991
same,normalized growth,"S. cerevisiae deletion strains, locus YMR263W, strain SAP30, stronger effect = lower value",1
same,normalized growth,"S. cerevisiae deletion strains, locus YMR307W, strain GAS1, stronger effect = lower value",1.06
same,normalized growth,"S. cerevisiae deletion strains, locus YNL067W, strain RPL9B, stronger effect = lower value",1
same,normalized growth,"S. cerevisiae deletion strains, locus YNL071W, strain lat1, stronger effect = lower value",0.992
same,normalized growth,"S. cerevisiae deletion strains, locus YNL128W, strain TEP1, stronger effect = lower value",1
same,normalized growth,"S. cerevisiae deletion strains, locus YNL153C, strain GIM3, stronger effect = lower value",0.998
same,normalized growth,"S. cerevisiae deletion strains, locus YNL183C, strain NPR1, stronger effect = lower value",0.956
same,normalized growth,"S. cerevisiae deletion strains, locus YNL209W, strain ssb2, stronger effect = lower value",0.985
same,normalized growth,"S. cerevisiae deletion strains, locus YNL233W, strain BNI4, stronger effect = lower value",1
same,normalized growth,"S. cerevisiae deletion strains, locus YNL248C, strain rpa49, stronger effect = lower value",0.961
same,normalized growth,"S. cerevisiae deletion strains, locus YNL250W, strain rad50, stronger effect = lower value",0.065 (active)
same,normalized growth,"S. cerevisiae deletion strains, locus YNL271C, strain bni1, stronger effect = lower value",0.0603 (active)
same,normalized growth,"S. cerevisiae deletion strains, locus YNL298W, strain CLA4, stronger effect = lower value",0.0602 (active)
same,normalized growth,"S. cerevisiae deletion strains, locus YNL307C, strain MCK1, stronger effect = lower value",0.069 (active)
same,normalized growth,"S. cerevisiae deletion strains, locus YNL322C, strain KRE1 (second series), stronger effect = lower value",0.985
same,normalized growth,"S. cerevisiae deletion strains, locus YNL322C, strain KRE1, stronger effect = lower value",1.02
same,normalized growth,"S. cerevisiae deletion strains, locus YNR049C, strain mso1, stronger effect = lower value",0.975
same,normalized growth,"S. cerevisiae deletion strains, locus YNR052C, strain pop2, stronger effect = lower value",0.112 (active)
same,normalized growth,"S. cerevisiae deletion strains, locus YOL006C, strain TOP1, stronger effect = lower value",0.901
same,normalized growth,"S. cerevisiae deletion strains, locus YOL147C, strain pex11, stronger effect = lower value",0.0888 (active)
same,normalized growth,"S. cerevisiae deletion strains, locus YOR001W, strain rrp6, stronger effect = lower value",1.01
same,normalized growth,"S. cerevisiae deletion strains, locus YOR061W, strain CKA2, stronger effect = lower value",1.01
same,normalized growth,"S. cerevisiae deletion strains, locus YOR069W, strain VPS5, stronger effect = lower value",1.01
same,normalized growth,"S. cerevisiae deletion strains, locus YOR070C, strain gyp1, stronger effect = lower value",0.991
same,normalized growth,"S. cerevisiae deletion strains, locus YOR080W, strain dia2, stronger effect = lower value",0.984
same,normalized growth,"S. cerevisiae deletion strains, locus YOR083W, strain WHI5, stronger effect = lower value",1
same,normalized growth,"S. cerevisiae deletion strains, locus YOR106W, strain vam3, stronger effect = lower value",0.997
same,normalized growth,"S. cerevisiae deletion strains, locus YOR136W, strain idh2, stronger effect = lower value",0.0732 (active)
same,normalized growth,"S. cerevisiae deletion strains, locus YOR144C, strain elg1, stronger effect = lower value",0.131 (active)
same,normalized growth,"S. cerevisiae deletion strains, locus YOR184W, strain ser1, stronger effect = lower value",0.0712 (active)
same,normalized growth,"S. cerevisiae deletion strains, locus YOR231W, strain MKK1, stronger effect = lower value",0.985
same,normalized growth,"S. cerevisiae deletion strains, locus YOR265W, strain rbl2, stronger effect = lower value",0.985
same,normalized growth,"S. cerevisiae deletion strains, locus YOR270C, strain vph1, stronger effect = lower value",0.885
same,normalized growth,"S. cerevisiae deletion strains, locus YOR290C, strain snf2, stronger effect = lower value",0.956
same,normalized growth,"S. cerevisiae deletion strains, locus YOR316C, strain cot1, stronger effect = lower value",0.0594 (active)
same,normalized growth,"S. cerevisiae deletion strains, locus YPL051W, strain arl3, stronger effect = lower value",0.996
same,normalized growth,"S. cerevisiae deletion strains, locus YPL055C, strain LGE1, stronger effect = lower value",0.968
same,normalized growth,"S. cerevisiae deletion strains, locus YPL078C, strain atp4, stronger effect = lower value",0.982
same,normalized growth,"S. cerevisiae deletion strains, locus YPL106C, strain sse1, stronger effect = lower value",0.975
same,normalized growth,"S. cerevisiae deletion strains, locus YPL240C, strain hsp82, stronger effect = lower value",0.993
same,normalized growth,"S. cerevisiae deletion strains, locus YPL241C, strain CIN2, stronger effect = lower value",1.01
same,normalized growth,"S. cerevisiae deletion strains, locus YPL256C, strain CLN2, stronger effect = lower value",0.948
same,normalized growth,"S. cerevisiae deletion strains, locus YPR119W, strain clb2, stronger effect = lower value",0.0629 (active)
same,normalized growth,"S. cerevisiae deletion strains, locus YPR141C, strain kar3, stronger effect = lower value",0.0773 (active)
same,normalized growth,"S. cerevisiae deletion strains, locus YPR163C, strain tif3, stronger effect = lower value",0.0691 (active)
same,normalized growth,"S. cerevisiae deletion strains, locus YPR167C, strain met16, stronger effect = lower value",0.0608 (active)
same,normalized growth,"S. cerevisiae deletion strains, strain wtn01, stronger effect = lower value",0.0601 (active)
same,normalized growth,"S. cerevisiae strains, strain wild type, stronger effect = lower value",1.02

# Reference: PubChem BioAssay AID1159580 (chemical genetic matrix, 2015)
